Reference: PubChem BioAssay (Tox21)
Results filed as inconclusive are left out. Activity calls are given as the source filed them. Unless noted, calls follow the shape of the dose curve; as a rule, active = well fitted curve in the direction sought with a large enough effect in the repeat runs; inconclusive = weak or mixed curves; inactive = no such curve, though single readings can be large; an effect the other way counts as inactive or inconclusive.

Legend:
[1] = target: Retinoic acid receptor RXR-alpha (Homo sapiens) (UniProt P19793); assay: qHTS assay to identify small molecule agonists of the RXR signaling pathway (AID 1159527; calls by dose curve; also: nearly all actives have a fitted effect of over 35% in size)
Procedure, shortened: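 Agonist mode; 9-cis retinoic acid positive control. HEK 293T UAS-bla reporter cells, 2% charcoal-stripped FBS, 16 hr compound exposure at 37 C/5% CO2. LiveBLAzer B/G FRET substrate 2 hr RT; ex 405, em 460/530 nm.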

[2] = qHTS assay to identify small molecule agonists of the RXR signaling pathway - cell viability counter screen (AID 1159529); also: series mostly up to about 77 µM; nearly all actives have a fitted effect of over 50% in size
Procedure, shortened: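 Luminescence from CellTiter-Glo (30 min, RT) measured viability in the same wells as the beta-lactamase reporter readout. Cells: GeneBLAzer RXR-alpha HEK 293T, 2% charcoal-stripped FBS. Compound exposure 16 hr, 37 C.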

[3] = qHTS assay to identify small molecule antagonists of the retinoid acid receptor (RAR) signaling pathway - cell viability counter screen (AID 1159551); also: nearly all actives have a fitted effect of over 35% in size
Procedure, shortened: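 Cytotoxicity counter screen in C3RL4 cells: 6 h compound exposure with 1 uM retinol (final), viability from cellular ATP by luminescence.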

[4] = qHTS assay to identify small molecule antagonists of the retinoic acid receptor (RAR) signaling pathway (AID 1159552; also: nearly all actives have a fitted effect of over 50% in size)
Procedure, shortened: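 Luminescence from a RARE luciferase reporter in C3RL4 cells served as read-out. Cells received compounds together with 1 uM final retinol and incubated 6 hr at 37 C before detection reagent was added for 30 min at room temperature.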

[5] = qHTS assay to identify small molecule agonists of the constitutive androstane receptor (CAR) signaling pathway - cell viability counter screen (AID 1224836); also: nearly all actives have a fitted effect of over 45% in size; also: potency is read from the fitted curve at half-maximal effect
Procedure, shortened: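 Viability read-out: CellTiter-Fluor fluorescence after 23 h compound exposure at 37 C/5% CO2 in double-stable HepG2-CYP2B6-hCAR cells, with PK11195 present at 0.75 uM final; compounds tested in 15-point titration.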

[6] = qHTS assay to identify small molecule antagonists of the constitutive androstane receptor (CAR) signaling pathway - cell viability counter screen (AID 1224837); also: nearly all actives have a fitted effect of over 45% in size; also: potency is read from the fitted curve at half-maximal effect
Procedure, shortened: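 Multiplexed cytotoxicity read-out for the CAR antagonist screen: double-stable HepG2-CYP2B6-hCAR cells co-treated with 50 nM CITCO (final) and compound over 15 concentrations, incubated 23 hr, then assessed by CellTiter-Fluor fluorescence.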

[7] = target: Thyrotropin receptor (Homo sapiens) (UniProt P16473); assay: qHTS assay to identify small molecule agonists of the thyroid stimulating hormone receptor (TSHR) signaling pathway (AID 1224843; calls by dose curve; also: nearly all actives have a fitted effect of over 45% in size)
Procedure, shortened: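 Screening of the Tox21 10K collection used HEK293 cells engineered with TSHR at 800 cells per well. After a 30-min room-temperature compound exposure, HTRF cAMP reagents were added and fluorescence recorded 1 h later.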

[8] = qHTS assay to identify small molecule agonists of the hypoxia (HIF-1) signaling pathway - cell viability counter screen (AID 1224844; calls by dose curve; also: nearly all actives have a fitted effect of over 50% in size)
Procedure, shortened: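 Tox21 10K compounds were added to HRE-bla ME-180 cells (0.5% dialyzed FBS) and incubated 17 hrs at 37C; ATP-based CellTiter-Glo luminescence then reported cell viability in the same wells.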

[9] = qHTS assay to identify small molecule agonists of H2AX (AID 1224845; active = well fitted activation curve with a large enough effect in the signal ratio in the repeat runs, not every such curve was filed as active; the % refers to the signal ratio)
Procedure, shortened: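 Phospho-H2AX Ser139 measured by HTRF (ex 320 nm; em 665 and 620 nm) after 24 hr antibody incubation. Compounds, 15 concentrations, 0.76% DMSO, were applied to CHO-K1 cells for 3hr at 37C before lysis.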

[10] = target: Luciferin 4-monooxygenase (Photinus pyralis) (UniProt P08659); assay: qHTS assay to identify small molecule inhibitors of firefly luciferase (AID 1224835); also: nearly all actives have a fitted effect of over 25% in size; also: potency is read from the fitted curve at half-maximal effect
Procedure, shortened: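 Inhibition of purified Photinus luciferase is measured by luminescence. Substrate levels (D-luciferin, ATP) sit at their KM values. Each compound is tested in a concentration series.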

[11] = target: Nuclear receptor subfamily 1 group I member 3 (Homo sapiens) (UniProt Q14994); assay: qHTS assay to identify small molecule antagonists of the constitutive androstane receptor (CAR) signaling pathway (AID 1224838); also: nearly all actives have a fitted effect of over 40% in size
Procedure, shortened: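 Compounds were titrated across 15 concentrations onto HepG2 cells double-stably expressing hCAR and a CYP2B6-2.2kb reporter, together with 50 nM CITCO (final). After 24 h at 37 C, luciferase activity was measured by luminescence.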

[12] = target: Nuclear receptor subfamily 1 group I member 3 (Homo sapiens) (UniProt Q14994); assay: qHTS assay to identify small molecule agonists of the constitutive androstane receptor (CAR) signaling pathway (AID 1224839); also: nearly all actives have a fitted effect of over 15% in size; also: potency is read from the fitted curve at half-maximal effect;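 as to activation: HepG2 cells stably carrying human CAR and a CYP2B6 luciferase reporter; series mostly up to about 92 µM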
Procedure, shortened: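 Luminescence read-out (ONE-Glo, 30 min, room temperature) from double-stable HepG2-CYP2B6-hCAR cells exposed 24 h to 15-point compound series in presence of 0.75 uM PK11195 final.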

[13] = qHTS assay to identify small molecule antagonists of the estrogen related receptor signaling pathway with the pleiotropic PPARgamma coactivator (PGC) from Tox21 10K library - cell viability counter screen (AID 1224840; active = well fitted cell-killing curve with a large enough effect in the repeat runs, not every such curve was filed as active; also: nearly all actives have a fitted effect of over 40% in size)
Procedure, shortened: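 Step one, plate 2,000 PGC/ERR cells per well; step two, incubate 6 h at 37 C/5% CO2; step three, pin-transfer compounds; step four, incubate 17.5 h; step five, add CellTiter-Fluor and read fluorescence after 30 min.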

[14] = qHTS assay to identify small molecule antagonists of the estrogen related receptor (ERR) signaling pathway from Tox21 library - cell viability counter screen (AID 1224834); also: nearly all actives have a fitted effect of over 30% in size; also: potency is read from the fitted curve at half-maximal effect
Procedure, shortened: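 Cytotoxicity of test substances is gauged in the same ERR cells used for the antagonist screen, after 17.5 h of compound treatment at 37 C, by CellTiter-Fluor fluorescence measured after 30 min.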

[15] = qHTS assay to identify small molecule antagonists of the estrogen related receptor signaling pathway with the pleiotropic PPARgamma coactivator (PGC) from Tox21 10K library (AID 1224841; call rule not given here; also: series mostly up to about 92 µM; actives are mostly falling curves and most rising ones were filed inactive; nearly all actives have a fitted effect of over 50% in size)
Procedure, shortened: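 Antagonism in this quantitative HTS is taken from loss of luciferase signal in PGC/ERR cells. Cells (2,000/well) are treated with compounds in DMSO after a 6 h settling period and read by One-Glo luminescence after 18 h.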

[16] = qHTS assay to identify small molecule agonists of the estrogen related receptor signaling pathway with the pleiotropic PPARgamma coactivator (PGC) from Tox21 10K library (AID 1224842); also: nearly all actives have a fitted effect of over 15% in size
Procedure, shortened: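 Luminescence from One-Glo (30 min, room temperature) measured after PGC/ERR cells had 18 h at 37 C with pinned compound (23 nL in DMSO). Cells had been seeded at 2,000 per well and pre-incubated 6 h.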

[17] = qHTS assay to identify small molecule agonists of the retinoic acid receptor (RAR) signaling pathway (AID 1159553)
Procedure, shortened: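 Agonist activity was scored in C3RL4 cells bearing a retinoic acid response element luciferase construct. Cells were treated with compounds for 6 hr at 37 C, and luciferase signal was measured as luminescence.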

[18] = qHTS assay to identify small molecule antagonists of the estrogen related receptor (ERR) signaling pathway (AID 1224819)
Procedure, shortened: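 Compounds dissolved in DMSO were pin-transferred onto ERR cells that had been plated 6 h earlier, and cells were then incubated 18 h at 37 C; signal was luciferase luminescence via One-Glo.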

[19] = qHTS assay to identify small molecule agonists of the estrogen related receptor (ERR) signaling pathway (AID 1224820)
Procedure, shortened: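 Cells: ERR line from NTP, 2,000/well. Pre-incubation 6 h, 37 C/5% CO2. Compound (DMSO) pin transfer, 18 h 37 C. One-Glo, 30 min RT, luminescence.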

[20] = qHTS assay to identify small molecule agonists of the estrogen related receptor signaling pathway with the pleiotropic PPARgamma coactivator (PGC) (AID 1224823)
Procedure, shortened: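 Steps: plate PGC/ERR cells at 2,000 cells/well; incubate 6 h, 37 C/5% CO2; pin-transfer compounds (DMSO); incubate 18 h, 37 C; add One-Glo; 30 min RT; read luminescence.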

Measured: Potency

Chain of Thyrotropin receptor (Homo sapiens) (P16473 whole entry, looked up): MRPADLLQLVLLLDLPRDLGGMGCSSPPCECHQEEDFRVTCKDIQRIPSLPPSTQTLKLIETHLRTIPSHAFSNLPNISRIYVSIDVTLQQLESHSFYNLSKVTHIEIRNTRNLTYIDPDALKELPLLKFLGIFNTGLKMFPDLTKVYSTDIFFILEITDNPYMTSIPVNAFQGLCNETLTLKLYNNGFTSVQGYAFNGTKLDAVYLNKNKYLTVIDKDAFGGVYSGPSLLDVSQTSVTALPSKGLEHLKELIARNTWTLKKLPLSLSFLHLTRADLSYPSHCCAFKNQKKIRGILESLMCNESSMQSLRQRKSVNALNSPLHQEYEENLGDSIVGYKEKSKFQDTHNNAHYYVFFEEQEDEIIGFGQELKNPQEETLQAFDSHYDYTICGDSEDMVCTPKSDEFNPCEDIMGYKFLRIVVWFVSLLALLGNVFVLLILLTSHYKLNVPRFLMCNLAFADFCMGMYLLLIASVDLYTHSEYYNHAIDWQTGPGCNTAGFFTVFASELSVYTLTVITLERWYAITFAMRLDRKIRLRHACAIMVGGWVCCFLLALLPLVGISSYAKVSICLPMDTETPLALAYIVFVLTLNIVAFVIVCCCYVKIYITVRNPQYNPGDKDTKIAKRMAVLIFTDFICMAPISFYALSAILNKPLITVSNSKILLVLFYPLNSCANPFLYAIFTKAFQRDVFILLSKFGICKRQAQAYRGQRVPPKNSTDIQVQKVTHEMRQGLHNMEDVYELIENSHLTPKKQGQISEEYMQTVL
Chain of Luciferin 4-monooxygenase (Photinus pyralis) (P08659 whole entry, looked up): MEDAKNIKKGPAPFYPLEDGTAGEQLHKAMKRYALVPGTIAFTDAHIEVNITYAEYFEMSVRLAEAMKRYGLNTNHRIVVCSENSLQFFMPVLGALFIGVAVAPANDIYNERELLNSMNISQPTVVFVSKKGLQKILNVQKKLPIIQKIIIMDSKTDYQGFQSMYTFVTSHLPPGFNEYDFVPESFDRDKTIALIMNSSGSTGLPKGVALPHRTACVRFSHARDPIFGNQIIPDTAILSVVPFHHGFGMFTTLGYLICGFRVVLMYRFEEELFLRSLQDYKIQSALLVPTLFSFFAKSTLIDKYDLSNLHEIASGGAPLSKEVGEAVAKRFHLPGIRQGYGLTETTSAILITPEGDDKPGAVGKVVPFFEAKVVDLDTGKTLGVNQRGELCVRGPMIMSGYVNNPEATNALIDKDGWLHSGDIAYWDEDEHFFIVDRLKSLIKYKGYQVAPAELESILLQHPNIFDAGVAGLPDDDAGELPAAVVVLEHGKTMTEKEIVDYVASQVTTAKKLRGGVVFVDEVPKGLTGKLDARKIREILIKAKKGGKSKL
Chain of Retinoic acid receptor RXR-alpha (Homo sapiens) (P19793 whole entry, looked up): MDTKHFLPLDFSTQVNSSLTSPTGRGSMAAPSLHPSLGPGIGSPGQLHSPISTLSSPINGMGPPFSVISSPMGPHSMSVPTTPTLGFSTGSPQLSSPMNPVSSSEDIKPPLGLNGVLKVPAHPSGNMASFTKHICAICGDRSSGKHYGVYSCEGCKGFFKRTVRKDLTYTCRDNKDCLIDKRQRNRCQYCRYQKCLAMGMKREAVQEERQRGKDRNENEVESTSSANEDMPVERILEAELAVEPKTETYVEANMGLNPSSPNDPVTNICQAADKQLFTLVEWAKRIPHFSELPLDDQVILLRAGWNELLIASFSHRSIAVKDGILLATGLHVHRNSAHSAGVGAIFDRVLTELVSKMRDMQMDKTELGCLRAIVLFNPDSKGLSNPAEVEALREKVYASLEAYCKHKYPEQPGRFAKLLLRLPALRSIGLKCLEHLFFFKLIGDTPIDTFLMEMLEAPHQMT
Chain of Nuclear receptor subfamily 1 group I member 3 (Homo sapiens) (Q14994 whole entry, looked up): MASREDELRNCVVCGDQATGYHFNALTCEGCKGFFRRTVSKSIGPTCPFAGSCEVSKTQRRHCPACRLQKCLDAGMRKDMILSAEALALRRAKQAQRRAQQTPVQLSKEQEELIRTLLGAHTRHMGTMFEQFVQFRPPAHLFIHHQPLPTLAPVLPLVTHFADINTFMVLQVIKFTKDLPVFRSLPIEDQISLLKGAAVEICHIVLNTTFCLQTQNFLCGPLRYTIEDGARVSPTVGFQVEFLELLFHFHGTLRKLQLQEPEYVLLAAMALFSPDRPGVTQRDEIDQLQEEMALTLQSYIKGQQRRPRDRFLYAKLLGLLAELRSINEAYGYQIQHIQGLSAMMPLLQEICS

CC(=O)Nc1cccc(C)c1
inactive: [1] | [2] | [3] | [4] | [5] | [6] | [7] | [8] | [9]

Nc1cccc(O)c1
not listed: [7] | [14] | [15] | [16] | [17] | [18] | [19] | [20]
inactive: all other assays above

CCOC(=O)c1ccc(OC(=O)CCCCCN=C(N)N)cc1
not listed: [10] | [12] | [15] | [16] | [17] | [18] | [19] | [20]
inactive: all other assays above

O=C(Nc1ccc(Cl)c(Cl)c1)C1CC1
not listed: [10] | [12] | [13] | [17] | [18] | [19] | [20]
inactive: all other assays above

O=S(=O)(O)c1cc(O)c2ccc(Nc3ccccc3)cc2c1
inactive: [1] | [2] | [3] | [4] | [5] | [6] | [11] | [13] | [8]
active: [10] 17.8 µM

C[C@@H]1O[C@@H](O[C@@H]2[C@@H](O)[C@H](OCCc3ccc(O)c(O)c3)O[C@H](CO[C@@H]3O[C@H](CO)[C@@H](O)[C@H](O)[C@H]3O)[C@H]2OC(=O)/C=C/c2ccc(O)c(O)c2)[C@H](O)[C@H](O)[C@H]1O
inactive: [1] | [2] | [3] | [4] | [5] | [6] | [11] | [13] | [8]

O=Cc1ccc(Cl)c(Cl)c1
inactive: [1] | [2] | [3] | [17] | [14] | [10] | [5] | [6] | [13] | [7]

Cc1[nH]cnc1-c1ccc(Cl)cc1
inactive: [1] | [2] | [3] | [4] | [14] | [5] | [6] | [11] | [13] | [8] | [9]

COc1ccc(-c2cc(=O)c3c(O)cc(O[C@@H]4O[C@H](CO[C@@H]5O[C@@H](C)[C@H](O)[C@@H](O)[C@H]5O)[C@@H](O)[C@H](O)[C@H]4O)cc3o2)cc1O
inactive: [1] | [2] | [3] | [4] | [5] | [6] | [13] | [15] | [16] | [8]

Nc1ccc([N+](=O)[O-])c(N)c1
active: [14] 47.3 µM | [5] 53.1 µM | [6] 47.3 µM
not listed: [10] | [13] | [17] | [18] | [19] | [20]
inactive: all other assays above

CC(C)C[C@H](NC(=O)CNC(=O)[C@H](Cc1ccc(O)cc1)NC(=O)[C@H](CO)NC(=O)[C@H](Cc1c[nH]c2ccccc12)NC(=O)[C@H](Cc1cnc[nH]1)NC(=O)[C@@H]1CCC(=O)N1)C(=O)N[C@@H](CCCN=C(N)N)C(=O)N1CCC[C@H]1C(=O)NCC(N)=O (stereo in doubt)
not listed: [4] | [7] | [10] | [15] | [16] | [18] | [19] | [20]
inactive: all other assays above

CC(C)c1ccc2cc(C(C)C)ccc2c1
inactive: [1] | [2] | [3] | [4] | [14] | [5] | [6] | [13] | [8] | [9]

CC(N)C(=O)OC(C)(C)Cc1ccc(Cl)cc1 (configuration not stated)
inactive: [1] | [2] | [3] | [4] | [10] | [5] | [6] | [11] | [12] | [8] | [9]

CCCCCCOc1ccccc1C(N)=O
inactive: [1] | [2] | [3] | [4] | [14] | [5] | [6] | [13] | [7] | [9]

CCO[Si](CCCS)(OCC)OCC
not listed: [10] | [11] | [12] | [17] | [18] | [19] | [20]
inactive: all other assays above

O=C(c1ccc(O)cc1)c1ccc(O)c(O)c1O
inactive: [1] | [2] | [3] | [4] | [11] | [13] | [15] | [16] | [8]

CCCCOC(=O)c1ccccc1
inactive: [1] | [2] | [3] | [4] | [5] | [6] | [15] | [16] | [8] | [9]

Oc1ccccc1-c1nnco1
inactive: [1] | [2] | [3] | [4] | [14] | [6] | [7] | [9]

CC(C)C(=O)OCCc1ccccc1
inactive: [1] | [2] | [3] | [4] | [14] | [5] | [6] | [7] | [8] | [9]

CC(=O)CCCCn1c(=O)c2c(ncn2C)n(C)c1=O
not listed: [4] | [11] | [12] | [17]
inactive: all other assays above

CCC(C)(CCC(C)C)C(=O)O (configuration not stated)
inactive: [1] | [2] | [3] | [4] | [14] | [5] | [6] | [15] | [16] | [8] | [9]

Cc1cc2cc3c(C)cc(=O)oc3c(C)c2o1
active: [12] 11.9 µM
not listed: [7] | [9] | [10] | [13] | [17] | [18] | [19] | [20]
inactive: all other assays above
